Source: PubChem BioAssay AID504840 (Johns Hopkins Ion Channel Center, 2011)
Screen size: about 1,500 compounds; about 890 (59%) were called active.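 How the source made its calls: active means inhibition of the choline-evoked signal at any tested dose together with a fitted dose-response curve; inactive means no inhibition at any dose or no curve.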 So high a share suggests a set chosen from earlier hits. The list is a sample of the results. Potency and affinity values are given separately.

target: High affinity choline transporter 1 (Homo sapiens) (UniProt Q9GZV3); assay: CHT inhibitors, dose response, cell-based, 5-point CRC, membrane potential dye (AID 504840); conditions: HEK293-CHT, choline-induced depolarization, CHT with LV-to-AA double alanine mutation; series mostly up to 37 µM; inhibition: at the top concentration;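 further: 0% = buffer-only response and 100% = EC90 choline response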
Sequence (Q9GZV3 whole entry, looked up): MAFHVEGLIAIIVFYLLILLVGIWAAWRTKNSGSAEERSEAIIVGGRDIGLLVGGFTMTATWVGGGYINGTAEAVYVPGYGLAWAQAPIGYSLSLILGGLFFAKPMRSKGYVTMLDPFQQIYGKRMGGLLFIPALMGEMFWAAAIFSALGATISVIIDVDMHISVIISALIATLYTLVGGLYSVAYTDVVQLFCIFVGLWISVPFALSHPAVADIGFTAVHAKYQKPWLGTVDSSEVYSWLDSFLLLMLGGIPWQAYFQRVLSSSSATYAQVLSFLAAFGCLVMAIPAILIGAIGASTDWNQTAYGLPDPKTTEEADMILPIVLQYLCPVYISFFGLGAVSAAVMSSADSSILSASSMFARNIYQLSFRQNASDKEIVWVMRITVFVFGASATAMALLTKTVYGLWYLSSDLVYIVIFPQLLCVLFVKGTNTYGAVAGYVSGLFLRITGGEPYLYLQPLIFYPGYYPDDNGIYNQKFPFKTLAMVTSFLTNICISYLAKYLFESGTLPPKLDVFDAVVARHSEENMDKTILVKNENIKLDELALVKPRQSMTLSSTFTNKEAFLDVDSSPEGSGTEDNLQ

inhibition, inactive:
Cn1c2ccccc2c(=O)c2c(O)cccc21 15.4%
O=C(c1cnn2c(C(F)(F)F)cc(-c3cccs3)nc12)N1CCN(Cc2ccccc2)CC1 36.1%
C#CCNc1c2c(nc3ncnn13)CC(C)CC2 (stereo not given) 35.4%
Cc1ccccc1OCCC(=O)OCC(=O)c1c(N)n(CC(C)C)c(=O)n(C)c1=O 69.1%
CC(C)Cn1c(N)c(C(=O)COC(=O)CCNS(=O)(=O)c2ccccc2)c(=O)n(C)c1=O 65%
CCc1c(C)nc2ncnn2c1NCCc1ccc(Cl)cc1 28.3%
CCn1c(N2CCN(S(=O)(=O)c3ccc(OC)cc3)CC2)nc2ccccc21 56.7%
O=C(C1CCN(S(=O)(=O)c2ccc3ccccc3c2)CC1)N1CCN(c2ncccn2)CC1 47.8%
O=C(COc1ccccc1/C=C1\SC(=O)NC1=O)Nc1ccccc1 52.7%
CCN(CC)C(=O)CSc1nc2ccc(NC(=O)CSc3nccn3C)cc2s1 79.5%
Cc1ccc2c(c1)N(S(=O)(=O)c1ccc(CN3C(=O)c4cccnc4C3=O)s1)CCO2 28.7%
O=C(Cn1nc(-c2ccccc2)ccc1=O)NCc1ccc(F)cc1 55.3%
O=[N+]([O-])c1cc(-c2ncccn2)c([N+](=O)[O-])s1 49.9%
Cc1cc(C(=O)CSc2n[nH]c(N)n2)c(C)n1-c1ccc(F)cc1 24.1%
Cn1c(CN2CCCC2)c(C#N)c2ccccc21 30.8%
NS(=O)(=O)c1ccc(CCNCc2cc(Cl)ccc2OCc2ccccc2)cc1 16.5%
Cc1cccc(NC(=O)c2ccccc2O)c1C 38%
Cc1nnc(SC(C)C(=O)Nc2sc3c(c2C#N)CCCC3)[nH]c1=O (stereo not given) 23.2%
CCOC(=O)C1CCN(C(=O)CSCc2nc(-c3ccc(OCC)cc3)oc2C)CC1 41.5%
Cc1nc([N+](=O)[O-])c(Br)n1Cc1ccccc1 30.2%
